Several values for one entry are separate records, joined by “and”; a condition that tells them apart may be missing. Identical values can stand only once. Activity calls are given as the source filed them. Where a call stands in place of a potency, no number is given. Unless noted, the call rests on the fitted dose curve; in most records, active means well fitted curve in the direction sought with a large enough effect in the repeat runs; inconclusive means weak or mixed curves; inactive means no such curve, though single readings can be large; an effect the other way counts as inactive or inconclusive.
Key:
[1] = qHTS assay to identify small molecule antagonists of the thyroid receptor (TR) signaling pathway - cell viability counter screen (AID 743064); further: nearly all actives have a fitted effect of over 50% in size; further: potency means the concentration at half of the fitted maximal effect
Procedure, shortened: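 Counter screen for cytotoxicity: compound plus T3 (1 nM final) on GH3.TRE-Luc cells, 23.5 h at 37 °C, then fluorescence viability readout with CellTiter-Fluor.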

[2] = qHTS assay to identify small molecule antagonists of the thyroid receptor (TR) signaling pathway (AID 743065); further: nearly all actives have a fitted effect of over 55% in size; further: potency means the concentration at half of the fitted maximal effect
Procedure, shortened: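 Antagonism measured as loss of luciferase signal in GH3 cells stably carrying a TRE-luciferase reporter, co-treated with compound and T3 (1 nM final) for 23.5 h at 37 C. Viability was read in the same well by CellTiter-Fluor.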

[3] = system: thyroid hormone receptor (rat, GH3 cells); test: qHTS assay to identify small molecule agonists of the thyroid receptor (TR) signaling pathway (AID 743066; calls by dose curve)
[4] = molecular target: Estrogen receptor (Homo sapiens) (UniProt P03372); test: qHTS assay to identify small molecule antagonists of the estrogen receptor alpha (ER-alpha) signaling pathway (AID 743069; active means well fitted curve in the direction sought with a large enough effect in the signal ratio in the repeat runs, not every such curve was filed as active; inconclusive means weak or mixed curves, or effect the other way; inactive means no such curve, though single readings can be large or run the other way; the % refers to the signal ratio; further: potency means the concentration at half of the fitted maximal effect)
Sequence of Estrogen receptor (Homo sapiens) (P03372 whole entry, looked up): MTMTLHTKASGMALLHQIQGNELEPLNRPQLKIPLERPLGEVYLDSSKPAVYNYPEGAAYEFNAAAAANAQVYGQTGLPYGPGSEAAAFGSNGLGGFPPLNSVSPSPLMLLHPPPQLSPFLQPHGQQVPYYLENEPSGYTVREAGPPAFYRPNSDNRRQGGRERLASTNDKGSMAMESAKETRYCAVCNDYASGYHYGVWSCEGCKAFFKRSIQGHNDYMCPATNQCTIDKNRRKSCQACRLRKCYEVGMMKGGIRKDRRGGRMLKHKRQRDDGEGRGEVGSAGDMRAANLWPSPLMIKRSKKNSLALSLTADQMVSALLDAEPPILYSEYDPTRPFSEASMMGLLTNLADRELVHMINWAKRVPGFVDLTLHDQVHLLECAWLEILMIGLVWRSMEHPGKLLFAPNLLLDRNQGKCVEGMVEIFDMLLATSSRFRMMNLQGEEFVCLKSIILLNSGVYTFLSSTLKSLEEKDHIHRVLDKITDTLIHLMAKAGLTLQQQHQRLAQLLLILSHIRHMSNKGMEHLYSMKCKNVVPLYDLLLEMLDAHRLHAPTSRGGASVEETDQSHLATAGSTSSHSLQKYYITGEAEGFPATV
Procedure, shortened: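 Fluorescence intensity from a beta-lactamase FRET substrate served as the read-out. Cells: HEK293 with stably integrated ER-alpha-UAS-bla reporter. Agonist 17beta-estradiol was co-added with compounds; incubation 18 hr at 37C, substrate 2 hr at room temperature.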

[5] = qHTS assay to identify small molecule antagonists of the estrogen receptor alpha (ER-alpha) signaling pathway - cell viability counter screen (AID 743074; calls by dose curve; further: nearly all actives have a fitted effect of over 45% in size)
[6] = molecular target: Estrogen receptor (Homo sapiens) (UniProt P03372); test: qHTS assay to identify small molecule agonists of the estrogen receptor alpha (ER-alpha) signaling pathway (AID 743075; calls by dose curve)
[7] = molecular target: Estrogen receptor (Homo sapiens) (UniProt P03372); test: qHTS assay to identify small molecule agonists of the estrogen receptor alpha (ER-alpha) signaling pathway using the BG1 cell line (AID 743079); further: nearly all actives have a fitted effect of over 20% in size; further: potency means the concentration at half of the fitted maximal effect
[8] = qHTS assay to identify small molecule antagonists of the estrogen receptor alpha (ER-alpha) signaling pathway using the BG1 cell line - cell viability counter screen (AID 743081);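 further: compound given together with 17beta-estradiol as the ER stimulus; series mostly up to about 70 µM; nearly all actives have a fitted effect of over 45% in size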
[9] = molecular target: Aromatase (Homo sapiens) (UniProt P11511); test: qHTS assay to identify aromatase inhibitors (AID 743083); further: nearly all actives have a fitted effect of over 55% in size; further: potency means the concentration at half of the fitted maximal effect
Sequence of Aromatase (Homo sapiens) (P11511 whole entry, looked up): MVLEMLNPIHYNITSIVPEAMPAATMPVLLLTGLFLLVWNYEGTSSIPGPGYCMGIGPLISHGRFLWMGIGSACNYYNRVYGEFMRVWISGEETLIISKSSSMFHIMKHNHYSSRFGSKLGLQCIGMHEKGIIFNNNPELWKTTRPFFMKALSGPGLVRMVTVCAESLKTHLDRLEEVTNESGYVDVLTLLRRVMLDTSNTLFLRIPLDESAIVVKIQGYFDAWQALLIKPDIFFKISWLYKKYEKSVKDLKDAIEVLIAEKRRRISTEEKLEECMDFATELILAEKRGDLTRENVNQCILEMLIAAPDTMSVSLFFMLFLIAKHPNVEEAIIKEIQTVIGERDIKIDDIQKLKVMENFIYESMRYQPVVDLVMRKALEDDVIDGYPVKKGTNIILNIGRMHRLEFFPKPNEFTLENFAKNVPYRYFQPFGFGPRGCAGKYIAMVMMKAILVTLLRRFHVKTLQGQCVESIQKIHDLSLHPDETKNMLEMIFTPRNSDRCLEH

[10] = qHTS assay to identify aromatase inhibitors - cell viability counter screen (AID 743084);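 further: cells stimulated with testosterone during compound exposure; nearly all actives have a fitted effect of over 55% in size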
[11] = molecular target: Aryl hydrocarbon receptor (Homo sapiens) (UniProt P35869); test: qHTS assay to identify small molecule that activate the aryl hydrocarbon receptor (AhR) signaling pathway (AID 743085); further: nearly all actives have a fitted effect of over 15% in size; further: potency means the concentration at half of the fitted maximal effect;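 on activation: HG2L7.5c1 human HepG2 liver cells with stably integrated DRE-driven firefly reporter; series mostly up to about 70 µM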
Sequence of Aryl hydrocarbon receptor (Homo sapiens) (P35869 whole entry, looked up): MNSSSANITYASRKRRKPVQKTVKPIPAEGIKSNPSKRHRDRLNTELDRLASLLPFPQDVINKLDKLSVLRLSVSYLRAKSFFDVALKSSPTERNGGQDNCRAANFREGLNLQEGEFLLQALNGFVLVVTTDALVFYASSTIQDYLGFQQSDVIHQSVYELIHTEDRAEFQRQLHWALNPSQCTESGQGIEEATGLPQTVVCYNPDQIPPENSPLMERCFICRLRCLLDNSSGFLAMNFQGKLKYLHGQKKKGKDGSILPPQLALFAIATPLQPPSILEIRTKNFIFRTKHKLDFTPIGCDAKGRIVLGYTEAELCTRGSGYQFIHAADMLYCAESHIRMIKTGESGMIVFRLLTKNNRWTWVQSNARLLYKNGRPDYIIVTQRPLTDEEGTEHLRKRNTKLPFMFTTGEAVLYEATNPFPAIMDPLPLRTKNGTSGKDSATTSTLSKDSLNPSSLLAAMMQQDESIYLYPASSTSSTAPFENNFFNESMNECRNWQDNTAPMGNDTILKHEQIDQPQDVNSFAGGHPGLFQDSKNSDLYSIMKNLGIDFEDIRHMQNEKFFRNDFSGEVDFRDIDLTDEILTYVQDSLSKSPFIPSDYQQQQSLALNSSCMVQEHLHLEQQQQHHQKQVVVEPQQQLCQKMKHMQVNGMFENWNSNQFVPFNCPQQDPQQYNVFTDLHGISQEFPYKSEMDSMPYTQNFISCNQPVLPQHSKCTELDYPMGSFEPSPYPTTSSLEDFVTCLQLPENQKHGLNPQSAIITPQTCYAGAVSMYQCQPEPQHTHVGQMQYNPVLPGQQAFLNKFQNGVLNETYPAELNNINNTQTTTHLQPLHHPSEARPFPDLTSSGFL
Procedure, shortened: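 Measured in HG2L7.5c1 cells: CellTiter-Fluor signal (30 min incubation, 37C) for viability, then luciferase luminescence (30 min, room temperature). Compound contact time was 24 h at 37C, following a 5 h pre-incubation.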

[12] = qHTS assay to identify small molecule that activate the aryl hydrocarbon receptor (AhR) signaling pathway - cell viability counter screen (AID 743086);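 further: HepG2 liver cells carrying the AhR DRE luciferase reporter; series mostly up to about 70 µM; nearly all actives have a fitted effect of over 45% in size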
Procedure, shortened: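 Cytotoxicity counter screen: CellTiter-Fluor signal (30 min, 37 C) in 4000 HepG2 cells/well carrying the DRE-luciferase reporter, following 24 h compound exposure at 37 C.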

[13] = qHTS assay to identify small molecule antagonists of the peroxisome proliferator-activated receptor gamma (PPARg) signaling pathway - cell viability counter screen (AID 743194); settings: Potency: co-treated with 50 nM rosiglitazone; further: nearly all actives have a fitted effect of over 55% in size
Procedure, shortened: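 Viability was measured as CellTiter-Glo luminescence in GeneBLAzer PPARg UAS-bla HEK293H cells. These cells had been exposed 17 h at 37 C to compounds together with rosiglitazone at 50 nM final, with the beta-lactamase readout taken in the same wells.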

[14] = qHTS assay for small molecule agonists of the antioxidant response element (ARE) signaling pathway (AID 743202; active means well fitted activation curve with a large enough effect in the signal ratio in the repeat runs, not every such curve was filed as active; inconclusive means weak or mixed curves, or effect the other way; inactive means no such curve, though single readings can be large or run the other way; the % refers to the signal ratio)
Procedure, shortened: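 Beta-lactamase reporter activity, read as fluorescence intensity, reflects ARE/Nrf2 pathway induction in HepG2 cells after 16 h compound exposure at 37 C; substrate loading was 2 h at room temperature.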

[15] = qHTS assay for small molecule agonists of the antioxidant response element (ARE) signaling pathway - cell viability counter screen (AID 743203; calls by dose curve; further: nearly all actives have a fitted effect of over 55% in size; further: potency means the concentration at half of the fitted maximal effect)
Procedure, shortened: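 Viability counter screen: stably transfected ARE-bla HepG2 line, 16 hrs compound exposure at 37C/5% CO2, ATP-based CellTiter-Glo luminescence measured in the reporter wells.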

[16] = qHTS assay for small molecule activators of the heat shock response signaling pathway - cell viability counter screen (AID 743209); further: nearly all actives have a fitted effect of over 50% in size
Procedure, shortened: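 Viability of HSE-bla HeLa cells is measured with CellTiter-Glo in the wells already used for the reporter read. Compound exposure lasts 5 h at 37 C, and luminescence is read after 30 min at room temperature.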

[17] = qHTS assay for small molecule activators of the heat shock response signaling pathway (AID 743210; active means well fitted activation curve with a large enough effect in the signal ratio in the repeat runs, with a control signal flat, not every such curve was filed as active; inconclusive means weak or mixed curves; the % refers to the signal ratio;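 further: HeLa cells with beta-lactamase reporter driven by heat shock elements; series mostly up to about 63 µM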)
Procedure, shortened: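 Fluorescence from a cleaved B/G FRET substrate (2.5 h, room temp) reports HSE-driven beta-lactamase in HeLa cells treated 5 h at 37 C with DMSO-dissolved compounds.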

[18] = qHTS assay to identify small molecule antagonists of the estrogen receptor alpha (ER-alpha) signaling pathway using the BG1 cell line (AID 743080; calls by dose curve; further: series mostly up to about 70 µM; nearly all actives have a fitted effect of over 25% in size)
Procedure, shortened: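 Antagonist mode: compounds in DMSO were pinned onto BG1-Luc-4E2 cells alongside 17beta-estradiol agonist, incubated 21.5 h, and ERE-driven luciferase measured with ONE-Glo. Cytotoxicity was multiplexed using CellTiter-Fluor fluorescence.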

[19] = molecular target: Peroxisome proliferator-activated receptor gamma (Homo sapiens) (UniProt P37231); test: qHTS assay to identify small molecule agonists of the peroxisome proliferator-activated receptor gamma (PPARg) signaling pathway (AID 743094; active means well fitted activation curve with a large enough effect in the signal ratio in the repeat runs, not every such curve was filed as active; inconclusive means weak or mixed curves, or effect the other way; inactive means no such curve, though single readings can be large or run the other way; the % refers to the signal ratio)
Sequence of Peroxisome proliferator-activated receptor gamma (Homo sapiens) (P37231 whole entry, looked up): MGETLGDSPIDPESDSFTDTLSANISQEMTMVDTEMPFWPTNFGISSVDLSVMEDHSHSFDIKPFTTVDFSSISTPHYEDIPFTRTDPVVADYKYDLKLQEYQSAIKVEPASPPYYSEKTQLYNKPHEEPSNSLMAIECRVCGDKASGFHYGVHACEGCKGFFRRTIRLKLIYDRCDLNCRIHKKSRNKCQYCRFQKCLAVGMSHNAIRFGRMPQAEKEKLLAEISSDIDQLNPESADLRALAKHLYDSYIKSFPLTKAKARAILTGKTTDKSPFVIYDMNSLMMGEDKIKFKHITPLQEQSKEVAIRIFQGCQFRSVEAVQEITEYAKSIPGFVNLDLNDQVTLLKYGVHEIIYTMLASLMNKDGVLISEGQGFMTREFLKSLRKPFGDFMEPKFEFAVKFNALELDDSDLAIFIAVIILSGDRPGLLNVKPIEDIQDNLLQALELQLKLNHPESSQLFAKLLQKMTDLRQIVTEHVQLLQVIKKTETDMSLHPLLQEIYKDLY
Procedure, shortened: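 Reporter activation was scored by fluorescence of cleaved LiveBLAzer B/G substrate (1 h, room temperature) in PPARg-bla HEK293H cells previously treated 17 h at 37C with DMSO-dissolved compounds.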

[20] = molecular target: Peroxisome proliferator-activated receptor gamma (Homo sapiens) (UniProt P37231); test: qHTS assay to identify small molecule antagonists of the peroxisome proliferator-activated receptor gamma (PPARg) signaling pathway (AID 743191; calls by dose curve; further: nearly all actives have a fitted effect of over 30% in size; further: potency means the concentration at half of the fitted maximal effect)
Procedure, shortened: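 Beta-lactamase reporter under UAS control in HEK293H PPARg-bla cells; compound treatment 17 h at 37C. Read-out: fluorescence intensity after 1 h room-temperature incubation with LiveBLAzer B/G FRET substrate.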

Row | Structure (SMILES) | Potency [1] | Potency [2] | Potency [3] | Potency [4] | Potency [5] | Potency [6] | Potency [7] | Potency [8] | Potency [9] | Potency [10] | Potency [11] | Potency [12] | Potency [13] | Potency [14] | Potency [15] | Potency [16] | Potency [17] | Potency [18] | Potency [19] | Potency [20]
1 | CCCCC#N | inactive | inactive | inactive | inactive | inactive | inactive | inactive | inactive | inactive | inactive | inactive | inactive | inactive | inactive | inactive | inactive | inactive |  |  | 
2 | C=CCc1ccccc1O | inactive | inactive | inactive | inactive | inactive | inactive | inactive | inactive | inactive | inactive | inactive | inactive | inactive |  | inactive | inactive | inactive | inactive |  | 
3 | SCc1ccccc1 | inactive | inactive | inactive | inactive | inactive | inactive | 62.9 µM (active) | inactive | inactive | inactive | inactive | inactive | inactive |  | inactive | inactive | inactive |  | inactive | 
4 | CON(C)C(=O)Nc1ccc(Cl)cc1 | inactive | inactive | inactive | inactive | inactive | inactive | inactive | inactive | inactive | inactive | 27.3 µM (active) | inactive | inactive |  | inactive | inactive | inactive | inactive | inactive | inactive
5 | C=CCOCC1CO1 (configuration not stated) | inactive | inactive | inactive | inactive | inactive | inactive | inactive | inactive | inactive | inactive | inactive | inactive | inactive | inactive | inactive | inactive | inactive | inactive | inactive | inactive
6 | CC(C)(C)c1ccc(CCOc2ncnc3ccccc23)cc1 | inactive | inactive | inactive | inactive | inactive | inactive | inactive | inactive | inactive | inactive | inactive | inactive | inactive | inactive | inactive | inactive | inactive | inactive |  | 
7 | Nc1c(Br)cc(Br)c2c1C(=O)c1ccccc1C2=O | inactive | inactive | inactive | inactive | inactive | inactive | inactive | inactive | inactive | inactive | 7.25 µM (active) | inactive | inactive |  | inactive | inactive | inactive |  | inactive | 
8 | O=P(OCC(Br)CBr)(OCC(Br)CBr)OCC(Br)CBr (configuration not stated) | 43.8 µM (active) and 51.7 µM (active) | 27.7 µM (active) and 23.1 µM (active) | inactive | 62.5 µM [inconclusive] (active) and 46.5 µM [inconclusive] (active) | inactive | inactive | inactive | inactive | 61.9 µM (active) | inactive | inactive |  |  |  | 36.6 µM (active) | inactive |  | inactive |  | 44.2 µM (active)
9 | COc1ccc(C(O)(c2cncnc2)C2CC2)cc1 (configuration not stated) | inactive | inactive | inactive | inactive | inactive | inactive | inactive | inactive | inactive | inactive | inactive | inactive | inactive | inactive | inactive | inactive | inactive | inactive | inactive | inactive
10 | CC(C)c1ccc(OP(=O)(Oc2ccc(C(C)C)cc2)Oc2ccc(C(C)C)cc2)cc1 | 54.9 µM (active) and 68.6 µM (active) and 30.6 µM (active) | 54.9 µM (active) and 54.5 µM (active) and 30.6 µM (active) | inactive | inactive | inactive | inactive | 2.75 µM (active) and 6.85 µM (active) | inactive | inactive | inactive | inactive | inactive | inactive | inactive | inactive | inactive | inactive | inactive | inactive | 38.9 µM (active)
11 | CCCC1CCCCN1 (configuration not stated) | inactive | inactive | inactive | inactive | inactive | inactive | inactive | inactive | inactive | inactive | inactive | inactive | inactive | inactive | inactive | inactive | inactive | inactive | inactive | inactive
12 | CCC[N+](CCC)(CCC)CCC | inactive | inactive | inactive | inactive | inactive | inactive | inactive | inactive | inactive | inactive | inactive | inactive | inactive | inactive | inactive | inactive |  |  | inactive | inactive
13 | CCOP(=O)(O)C(N)=O | inactive | inactive | inactive | inactive | inactive | inactive | inactive | inactive | inactive | inactive | inactive | inactive | inactive | inactive | inactive | inactive | inactive | inactive | inactive | inactive
14 | CCCCC(CC)CO[N+](=O)[O-] (configuration not stated) | inactive | inactive | inactive | inactive | inactive | inactive | inactive | inactive | inactive | inactive | inactive | inactive | inactive |  | inactive | inactive | inactive | inactive | inactive | inactive

— PubChem BioAssay (Tox21)
